Screens from PubChem.
An excerpt weighted towards active compounds, which were near 2.7% of everything screened.
LDHA inh: inhibitors of human lactate dehydrogenase A. P00338. purified LDHA, NADH/diaphorase-resazurin fluorescence; stronger effect = lower value. activity change, % (values are at about 110 or 230 µM). hit rate 0.15% among 480,000; in the data active = activity change below about -30%; inconclusive = mostly about -25% to -30%;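 note: plate controls were DMSO wells for no effect and wells without enzyme for full effect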
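Enzyme activity of human lactate dehydrogenase 5 (2 nM; 0.06 mM NADH, 0.2 mM pyruvate, 5 min, RT) is measured via a resazurin/diaphorase fluorescence readout of residual NADH.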
ALOX12 inh: blocks human arachidonate 12S-lipoxygenase | P18054 | purified 12hLO, xylenol orange hydroperoxide absorbance | Potency, µM (top dose mostly 108 µM), inactives show top-dose activity change, negative = inhibition, hits mostly inhibitors | hit rate 1.1% among 580,000 | AID 1671190; note: potency is the fitted concentration of half-maximal effect; % is set by controls: 0 for no effect and ±100 for the full control effect
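Hydroperoxide product was detected by ferrous iron/xylenol orange as the 573 to 405 nm absorbance ratio. Arachidonic acid at 40 uM (final) was turned over for 30 min at room temperature by 150 nM human 12hLO, pH 7.0 Hepes buffer, after 15 min compound preincubation.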
Nrf2 inh: inhibitors of Nrf2 signaling; A549 ARE-Fluc reporter, luciferase luminescence, 18-24 h; Potency, µM (top dose mostly 46 µM), for the others: at the top dose activity change, negative = inhibition, most hits filed as inhibitors; hit rate 2.1% among 360,000; note: potency is the fitted concentration of half-maximal effect; % is set by controls: 0 for no effect and ±100 for the full control effect; nearly all actives have a fitted effect of over 60% in size
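Two sequential reads on A549 ARE_Fluc cells exposed to compound for 18-24 h: a CellTiter-Fluor fluorescence read for viability, then a luciferase luminescence read for Nrf2/ARE activity.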
A549 viability: counter-screen for Nrf2 inhibitors: cytotoxicity in A549 cells | A549 ARE-Fluc cells, CellTiter-Fluor viability, 18-24 h | Potency, µM (highest dose often 46 µM), inactives show top-dose activity change, negative = cytotoxicity, actives largely listed as inhibitors | hit rate 0.16% among 390,000 | AID 504648; note: potency is the fitted concentration of half-maximal effect; % is set by controls: 0 for no effect and ±100 for the full control effect
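A549 ARE_Fluc cells in 5% FBS OPTI-MEM were exposed to compounds in concentration-response for 18-24 h at 37 deg C. Viability was read by CellTiter-Fluor fluorescence (Ex 405/Em 525) after 30 min, before the luciferase read.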
IDH1 R132H inh: human IDH1 R132H inhibition | IDH1-R132H enzyme, NADPH consumption, diaphorase/resazurin fluorescence | hit rate 0.093% among 390,000 | Potency, µM (top dose mostly 76.6 µM), for the others: at the top dose activity change, negative = inhibition, hits mostly inhibitors; note: potency is the fitted concentration of half-maximal effect; % is set by controls: 0 for no effect and ±100 for the full control effect; nearly all actives have a fitted effect of over 65% in size
Target sequence (O75874 whole entry R132H, stated change not applied): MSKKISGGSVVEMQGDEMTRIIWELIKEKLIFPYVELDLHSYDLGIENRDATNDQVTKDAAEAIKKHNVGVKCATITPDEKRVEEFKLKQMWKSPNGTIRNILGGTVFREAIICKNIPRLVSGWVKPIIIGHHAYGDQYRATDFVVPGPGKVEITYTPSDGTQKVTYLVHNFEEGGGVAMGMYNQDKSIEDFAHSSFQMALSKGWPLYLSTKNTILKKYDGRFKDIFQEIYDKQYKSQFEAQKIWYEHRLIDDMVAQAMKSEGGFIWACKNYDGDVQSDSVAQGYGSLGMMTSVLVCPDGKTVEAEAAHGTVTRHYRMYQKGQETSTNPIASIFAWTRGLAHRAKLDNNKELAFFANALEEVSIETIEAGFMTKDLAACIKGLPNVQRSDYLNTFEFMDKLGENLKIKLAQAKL
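IDH1-R132H (0.5 ug/mL dispensed) in pH 7.5 Tris buffer was preincubated 30 min with compound, then given a substrate mix of 0.016 mM NADPH and 2 mM alpha-KG for 80 min at room temperature; remaining NADPH was read by diaphorase/resazurin fluorescence.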
Nrf2 ARE act: activates Nrf2 signaling | AID 624171 | AREc32 ARE-luciferase reporter (MCF7-derived line), luminescence, 24 h | hit rate 0.31% among 410,000 | Potency, µM (series often up to 46.1 µM), without a hit: top-dose activation, actives largely listed as activators; note: potency is the fitted concentration of half-maximal effect; % of control where 0% means no effect; nearly all actives have a fitted effect of over 65% in size
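AREc32_Fluc, 1000 cells/well, OPTI-MEM + 5% FBS, o/n 37 deg C 5% CO2; 23 nL cpd by pin tool, 24 hr; Steady-Glo 30 min RT, luminescence.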
Starred values were filed as active, the others as inactive; ? = inconclusive; / = no result given; [ ] = remark or other dose. Unless noted, calls come from the whole dose curve; as a rule, active = well fitted curve in the direction sought with a large enough effect; inconclusive = small, poorly fitted or top-dose-only effect, or another doubt; inactive = no such curve, though single readings can be large; an effect the other way counts as inactive or inconclusive.

SMILES | LDHA inh | ALOX12 inh | Nrf2 inh | A549 viability | IDH1 R132H inh | Nrf2 ARE act
CCn1c(=NC(=O)CS(=O)(=O)c2ccc(C)cc2)sc2cccc(OC)c21 | -6.3 | -17.7% | 23.1µM* | -23.2% | -1.6% | 0.0%
O=C(COc1ccccc1)Nc1ccc(N2CCN(C(=O)c3ccco3)CC2)cc1 | -5.8 | 205.1% | 0.6% | 1.9% | -8.1% | -0.2%
O=C(/C=C/c1cccc(O)c1)c1cccnc1 | -3.8 | -9.9% | -10.3% | -1.3% | 2.0% | ?
CC(C)Cc1nc(OCC(=O)N2CCOCC2)c(C#N)c2c1CCCC2 | -7.0 | 2.2% | / | / | / | /
Cc1cc2c(Nc3cccc(O)c3)ncnc2s1 | 2.4 | ? | 1.6% | 1.8% | 2.2% | 5.0%
CCc1ccc(/C=C/C(=O)c2ccc(O)cc2)cc1 | 2.4 | -0.4% | / | / | / | /
O=C(CSc1nnc(-c2cccnc2)n1Cc1ccco1)N1c2ccccc2Sc2ccccc21 | 0.1 | 31.6µM* | ? | -16.3% | -2.6% | -0.3%
Cc1c(C)c2cc(Cl)c(OCC(=O)NCCN3CCOCC3)cc2oc1=O | 9.0 | -7.4% | / | / | / | /
CC(C)Cn1nc(NC(=O)c2cccs2)c2cc3ccccc3nc21 | 1.1 | 74.6% | 16.4µM* | 3.9% | 1.6% | -0.1%
C=C(C)CSC1=C(C#N)C(c2ccccc2Cl)CC(=O)N1 (stereo not drawn) | 7.4 | 22.4µM* | -2.1% | 7.8% | -0.2% | -0.5%
COc1cc(/C=C(/C#N)C(=O)c2c(Cl)cccc2Cl)cc(OC)c1OC | 6.7 | 0.501µM* | / | / | / | /
CC(=O)Nc1cc(-c2ccccc2N(C)C)cn2c(-c3cccc(C(F)(F)F)c3)cnc12 | 2.9 | 8.91µM* | / | / | / | 0.1%
COc1ccc(/C=C2/C(=O)ON=C2C)cc1Cl | -3.2 | 7.94µM* | -18.5% | -14.4% | 0.5% | -0.2%
Cc1cccc(-n2c(SCC(=O)NC(C)c3cc4ccccc4o3)nnc2N2CCOCC2)c1 (stereo not drawn) | -6.1 | ? | / | / | / | /
Oc1ccc(Cl)cc1C=NCc1ccccc1C(F)(F)F | 11.6 | ? | / | / | / | /
COc1ccccc1/C=C/C(=O)Nc1ccc(N2CCOCC2)cc1 | -3.0 | 8.4% | 11.6µM* | -22.9% | -3.3% | 0.2%
COc1ccc(OC)c(-c2nnc(-c3ccc(C)o3)o2)c1 | 5.1 | -4.4% | ? | 1.0% | 7.0% | 11.2µM*
CCOC(=O)c1cccc(NC(=O)Nc2cc(OC)ccc2OC)c1 | -11.7 | 3.3% | 20.6µM* | -7.6% | -1.3% | 2.7%
COCCc1noc(C2CNC2)n1 | / | 40.7% | / | / | / | /
COc1ccc2nc(N3C(=O)C(O)=C(C(=O)c4ccco4)C3c3cccc(OC)c3OC)sc2c1 (stereo not drawn) | 3.3 | ? | / | / | / | /
O=Cc1c[nH]c2ccc(Br)cc12 | 5.6 | -17.7% | / | / | / | /
COc1ccc(S(=O)(=O)N2CCOCC2)cc1NC(=O)COC(=O)c1[nH]c(C)c(C(C)=O)c1C | -5.5 | 1.2% | ? | 3.6% | 1.9% | 3.1%
COc1cccc(C(=O)OCc2nc(-c3ccc(OC(F)(F)F)cc3)no2)c1 | 2.9 | -1.2% | / | / | / | /
COc1ccc(CN(C(=O)Cc2c[nH]c3ccccc23)C(C(=O)NC2CCCCC2)c2ccc(C)o2)cc1 (stereo not drawn) | 0.0 | ? | 11.6µM* | ? | -17.3% | 0.3%
COc1cc(/C=C(\C#N)C(=O)c2ccc(O)c(O)c2)cc(I)c1O | -44.5* | ? | 17.1% | -10.6% | 3.9% | 1.2%
SMILES | LDHA inh | ALOX12 inh | Nrf2 inh | A549 viability | IDH1 R132H inh | Nrf2 ARE act
CCOC(=O)c1cc2cc(C(=O)O)ccc2[nH]1 | 2.4 | 15.8µM* | / | / | / | /
Cc1c(/C=N/Nc2nc3ccccc3[nH]2)c2ccccc2n1C | -3.7 | ? | ? | -27.9% | 17.3% | 0.1%
CCNC(=S)N1CCC(C(O)(c2ccccc2)c2ccccc2)CC1 | -3.8 | -3.1% | 18.3% | 7.0% | 9.4% | 1.2%
O=S(=O)(c1ccccc1)c1nc(NCc2ccccc2)sc1Cl | -4.3 | 13.0% | ? | -3.7% | -4.5% | 0.7%
O=C(c1cccnc1-c1nc2ccccc2s1)N1CCOCC1 | -2.1 | ? | / | / | / | /
O=C(/C=C/c1ccc(F)cc1)NC(=S)NC1CCCCC1 | -1.1 | 0.0% | 11.6µM* | -1.4% | 12.9% | 0.7%
CCC(=NCCc1c(C)[nH]c2ccccc12)C1=C(O)CC(c2ccccc2)CC1=O (stereo not drawn) | -3.2 | -26.7% | -21.9% | -11.5% | -0.6% | 3.2%
CCC(CC)NC(=O)COC(=O)CCS(=O)(=O)c1ccc(C)cc1 | 8.1 | 2.9% | / | / | / | /
O=C(c1ccc2c(c1)CCN2S(=O)(=O)c1ccc(Cl)cc1)N1CCCC1 | 0.7 | ? | / | / | / | /
COc1ccc(Br)cc1CN1CCN(Cc2c[nH]c3ccccc23)CC1 | -16.9 | ? | 4.0% | -2.1% | 8.5% | 7.5%
COc1ccc(-n2c(SCC#N)nnc2-c2ccc(NS(=O)(=O)c3ccc(C)cc3)cc2)cc1 | -4.9 | / | 10.3µM* | -17.7% | -2.3% | 1.9%
Clc1ccc2c(N/N=C/c3ccccc3Br)ccnc2c1 | -4.7 | ? | 10.3µM* | ? | -5.1% | 5.2%
COC(=O)CC(NC(=O)c1cc(C)nc2c1cnn2C(C)C)c1ccc(Br)cc1 (stereo not drawn) | 7.1 | ? | / | / | / | /
COc1ccc(-n2c(SCC(N)=O)nnc2-c2ccc(NS(=O)(=O)c3ccc(C)cc3)cc2)cc1 | 0.9 | ? | -13.6% | -1.7%[1.84 µM] | -12.5% | 0.0%
Cc1ccccc1NC(=O)CSc1nc2nccnc2c(=O)n1CCc1ccccc1 | -0.7 | -0.6% | / | / | / | /
CC(C)CNC(=O)c1cc(N2CCOCC2)cc2c1OCCN2C | / | -10.4%[176 µM] | / | / | / | /
CC(C)N(C(=O)CSc1ccc(S(=O)(=O)N2CCCCC2)cn1)c1ccccc1 | -9.5 | -9.7% | 9.2µM* | -0.5% | -4.9% | 0.1%
COc1cc(/C=C2/C(=O)NN(c3cccc(C)c3)C2=O)ccc1OC(=O)c1ccco1 | 3.6 | 35.5µM* | 2.6% | -1.6% | -9.8% | 0.2%
CCS(=O)(=O)Nc1ccc(C2(C(=O)NCc3ccc4c(c3)OCO4)CCCCC2)cc1 | / | 10.7% | / | / | / | /
O=C(c1ccc(Cn2cc(Cl)c([N+](=O)[O-])n2)cc1)N1CCN(Cc2ccccc2)CC1 | -1.0 | ? | 20.6µM* | -11.4% | 1.5% | 4.7%
COc1ccc(Br)cc1C1Nc2cccc3cccc(c23)N1 | 5.0 | -5.5% | 13.9% | -1.2% | 13.6% | 12.6µM*
O=C(COC(=O)c1cccc2c1C(=O)c1ccccc1C2=O)NC1CCCCC1 | 18.8 | -8.1% | ? | -20.8% | -8.4% | 0.3%
O=C(N/N=C/c1sc(=O)n(Cc2ccc(Br)cc2)c1Cl)c1ccco1 | -46.1* | -29.9% | ? | ? | -5.9% | ?
Cc1c(CC(=O)NCC(=O)O)c(=O)oc2cc3occ(-c4ccccc4)c3cc12 | -84.9* | 42.6% | 0.2% | 23.0% | -0.6% | 0.1%
